Calb FLC – C. albicans growth inhibition with fluconazole, primary screen, CaCi-2 strain, Alamar Blue fluorescence; C. albicans CaCi-2 (fluconazole-resistant clinical isolate) + fluconazole, 48 h; growth inhibition, % (no concentration beside the values); 300,000 compounds, 0.57% hits;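 active = growth inhibition above about 58% in most replicates, limit read from the data, passing the limit was not always enough; inconclusive = exactly half the replicates above a set limit; inactive = most replicates below a set limit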;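 also: all wells also contain fluconazole at 8 µg/ml as a sub-toxic cotreatment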
CSC inhib – cancer stem cell viability inhibitors, primary screen, luminescence; inhibition, % at 7.5 µM; AID 2717, 2010; 300,000 compounds, 1.1% hits; cancer stem cell-like cells viability; in the data active = inhibition above about 75%; inconclusive = no clear call, values can overlap the other calls; tested in HMLE shEcad cells
MPTP inh – mitochondrial permeability transition pore inhibitors, primary screen, biochemical, isolated mouse mitochondria, absorbance. Ca2+ swelling absorbance, 30 min. inhibition, % at 10 µM. 360,000 compounds, 1.4% hits. AID 602449, 2012;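 active = inhibition of 50% or more, scaled per plate between neutral and stimulator controls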
Beta cell apopt – inhibitors of cytokine-induced beta cell apoptosis, primary screen, luminescence; INS-1E cytokine-induced death, ATP luminescence, 48 h; percent of positive-control rescue, neutral wells zero; protection from apoptosis, % (no concentration beside the values); 300,000 compounds, 0.8% hits;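 active = Every replicate reaches about 75%, or at least half do and their mean reaches it too, limit read from the data; inconclusive = At least half of replicates reach the limit but their mean does not; inactive = Under half of replicates reach the limit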;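 also: higher means more ATP so stronger rescue from cytokine killing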
Mdm2-MdmX inh – inhibitors of human Mdm2-MdmX association, primary screen, cell-based, luminescence, split luciferase, SaOS-2, uHTS | SaOS-2 split-luciferase Mdm2/MdmX complementation | inhibition, % at 8 µM | 330,000 compounds, 3% hits | Protein Mdm4 (Homo sapiens) + E3 ubiquitin-protein ligase Mdm2 (Homo sapiens), …;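 active = inhibition of at least 50% at 8 µM in the primary screen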
Target sequence (O15151 whole entry, looked up): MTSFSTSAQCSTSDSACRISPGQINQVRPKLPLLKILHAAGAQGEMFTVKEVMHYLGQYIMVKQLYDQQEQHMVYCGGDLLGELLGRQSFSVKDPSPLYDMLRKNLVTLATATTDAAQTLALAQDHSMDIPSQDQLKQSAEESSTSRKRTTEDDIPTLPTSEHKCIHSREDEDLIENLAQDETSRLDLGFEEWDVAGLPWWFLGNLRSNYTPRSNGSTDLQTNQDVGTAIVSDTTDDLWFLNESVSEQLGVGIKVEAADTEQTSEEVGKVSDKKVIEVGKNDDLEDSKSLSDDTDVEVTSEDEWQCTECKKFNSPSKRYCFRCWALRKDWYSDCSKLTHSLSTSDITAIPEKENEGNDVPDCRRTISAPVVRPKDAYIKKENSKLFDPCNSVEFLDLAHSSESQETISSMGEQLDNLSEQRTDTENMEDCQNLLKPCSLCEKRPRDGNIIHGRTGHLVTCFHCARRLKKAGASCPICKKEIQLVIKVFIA
Target sequence (Q00987 whole entry, looked up): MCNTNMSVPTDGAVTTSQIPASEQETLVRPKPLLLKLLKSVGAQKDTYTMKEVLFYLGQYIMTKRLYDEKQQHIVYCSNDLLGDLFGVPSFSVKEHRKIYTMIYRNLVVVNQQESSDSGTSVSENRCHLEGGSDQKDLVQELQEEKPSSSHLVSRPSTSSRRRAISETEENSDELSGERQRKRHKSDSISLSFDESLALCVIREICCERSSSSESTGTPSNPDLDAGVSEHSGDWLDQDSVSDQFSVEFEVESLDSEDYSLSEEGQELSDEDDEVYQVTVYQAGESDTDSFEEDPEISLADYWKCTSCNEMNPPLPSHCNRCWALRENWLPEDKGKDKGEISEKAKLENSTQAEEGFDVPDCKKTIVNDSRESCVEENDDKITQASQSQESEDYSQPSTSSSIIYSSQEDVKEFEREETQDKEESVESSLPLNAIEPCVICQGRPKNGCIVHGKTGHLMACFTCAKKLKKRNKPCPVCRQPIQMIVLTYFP
Numbers stand for hits; n = inactive; u = inconclusive; x = no result shown. Only some compounds are listed: those with a hit (about 4.8% of all), similar ones and a draw of the others.

SMILES	Calb FLC	CSC inhib	MPTP inh	Beta cell apopt	Mdm2-MdmX inh
O=C(NNC(=S)NC(=O)c1ccccc1)c1ccc([N+](=O)[O-])cc1	83.8	n	n	n	n
Nc1cc(N)cc(C(=O)OCC(=O)Nc2cc(S(=O)(=O)N3CCCCC3)ccc2Cl)c1	n	x	n	n	n
CCOc1cc(C(=O)NCc2ccccc2)ccc1OCC(=O)N1CCOCC1	97.9	x	n	n	n
O=C(Cc1ccc([N+](=O)[O-])cc1)Nc1cccnc1	n	n	n	80.9	n
COC(=O)c1ccc2c(=O)n(-c3ccccc3)c(SCN3C(=O)c4ccccc4C3=O)nc2c1	n	n	n	106.2	n
O=C(CN1CCN(c2ccc(O)cc2)CC1)NC(c1ccccc1)c1ccccc1	114	n	n	n	n
CCCNC(=O)c1cc(C2CCCCN2C(=O)c2cc(OC)c(C)c(OC)c2)on1 (stereo unspecified)	x	x	n	x	x
O=C1NC[C@H](CCCCN2C[C@H](Cc3ccc(O)cc3)N(CCC3CCCCC3)C(=O)C2=O)N(CCc2ccc(O)cc2)C1=O	x	x	n	x	x
CCOC(=O)c1[nH]c(CN2CCN(c3ccc(OC)cc3)CC2)c(C(=O)OCC)c1C	n	n	n	n	n
CCNC(=O)C1(C)CCCN1C(=O)c1ccc2c(c1)OCO2 (stereo unspecified)	x	x	n	x	x
CC(C)(C)c1cc(CSC(=S)NC2CCS(=O)(=O)C2)c(Br)c(C(C)(C)C)c1 (stereo unspecified)	n	97.4	n	n	n
CCCCCn1c(CN2CCN(c3cc(Cl)ccc3C)CC2)nc2c1c(=O)[nH]c(=O)n2C	n	111.8	n	n	n
Clc1ccc(-c2ccc(/C=N/Nc3cc(N4CCOCC4)nc(N4CCOCC4)n3)o2)cc1	n	93	n	n	n
COc1ccc(NC(=O)c2cc(-c3sc(NC(=O)c4ccccc4)nc3C)n(Cc3ccccc3)n2)cc1	x	x	n	x	x
COc1ccc(NC(=O)NC(C)c2ccccc2)cc1 (stereo unspecified)	100.1	n	n	n	n
CCOc1cc(-c2sc(Nc3cc(C)ccc3OC)n[n+]2-c2ccccc2)ccc1OC	x	n	n	93.8	n
CCOC(=O)N1CCN(C(=O)C[C@@H]2C[C@@]3(C(=O)OCC)CCCC=C3N(CCC3=CCCCC3)C2=O)CC1	x	x	n	x	x
O=C(CCCN1C(=O)/C(=C/c2ccccc2)SC1=S)NCCCn1ccnc1	n	90	n	121	n
CC(C)=CCC/C(C)=C/Cc1c(O)ccc(C(=O)/C=C/c2ccc(O)cc2)c1O	n	121	n	n	n
OC(c1cccc(Cl)c1)c1nc(-c2csc3ccccc23)cs1 (stereo unspecified)	x	x	n	x	x
COc1ccc(Cc2c(C3CCCCC3)nc3c(C)cc(Br)cn23)c(C)c1	x	x	n	x	x
O=C(Nc1ccc(C2=NCCN2)cc1)c1ccc(C(=O)Nc2ccc(C3=NCCN3)cc2)c(Cl)c1	90.3	n	n	n	n
Cc1cc(OCC(=O)Nc2ccc(S(=O)(=O)NC3=NCCCCC3)cc2)c(C(C)C)cc1Cl	n	85.0	n	n	n
COc1cc(NC(=O)Nc2nc(C(N)Cc3ccc(C(F)(F)F)cc3)cs2)cc(OC)c1OC (stereo unspecified)	x	x	n	x	x
Cc1ccc(NC(=O)C2C(C(=O)O)C3C=CC2C32CC2)cc1 (stereo unspecified)	79.1	n	n	n	n
SMILES	Calb FLC	CSC inhib	MPTP inh	Beta cell apopt	Mdm2-MdmX inh
COc1cccc(C(=O)Nc2cccc(-c3nnc(-c4ccccc4)o3)c2)c1	n	n	n	n	n
CC(C)C(=O)c1cn(CC(=O)NCc2ccco2)c2ccccc12	n	n	n	n	n
COc1ccc(NC(=O)Nc2cccc3[nH]c([C@@H]4O[C@H](CO)[C@@H](O)[C@H](O)[C@H]4O)nc23)cc1OC1CCCC1	x	x	n	x	x
CC(C)c1ccc(NC(=O)[C@@H]2CCC(=O)N2C2OC(=O)c3ccccc32)cc1 (stereo partly specified)	n	n	n	n	n
COc1ccc(C(=O)Nc2ccccc2C(=O)N/N=C/c2ccccn2)cc1OC	n	n	n	95	n
CC1(C(=O)NC2CCCC2)CCC(=O)N1CCOc1ccccc1 (stereo unspecified)	x	x	n	x	x
CCOc1cc(/C=N/NC(=O)c2cccnc2)ccc1OCC(N)=O	107	n	n	n	n
CCCCNc1nc(Nc2ccc(C)c(Cl)c2)c2cnn(C)c2n1	n	82	n	n	n
O=C(CN1CCN(C(=O)c2cccc(-n3cnnn3)c2)CC1)Nc1ccccc1Cl	x	n	n	n	n
CCOc1ccccc1OCCCC(=O)Nc1cc(S(=O)(=O)N2CCOCC2)ccc1OC	x	n	n	n	n
CS/C(=N\S(=O)(=O)c1cccs1)Nc1ccc(F)c(Cl)c1	94.6	n	n	n	n
O=C(Oc1c(Cl)cc(Cl)c2cccnc12)c1cccc([N+](=O)[O-])c1	103.6	176.8	n	n	n
Cc1cc(Nc2cccc(Cl)c2Cl)n2ncnc2n1	116.1	n	n	n	n
CCCCCNCC(=O)Nc1cccc(C(=O)Nc2cccc(C(F)(F)F)c2)c1	n	93	n	n	n
Cc1cccc2sc(NC(=O)C3c4ccccc4Oc4ccccc43)nc12	n	126.0	n	n	n
Cc1nn2c([nH]c(=O)c3ccccc32)c1C=O	83	n	n	n	n
CN(C)c1ccc(CNc2ncnc3sccc23)cc1	84.9	n	n	n	n
CC(C)(C)NC(=O)Cn1nnc(-c2ccc(OCc3c(F)cccc3Cl)cc2)n1	n	77.9	n	n	n
Cc1ccc(-c2cc(-c3ccccc3)c3c(N)c(S(C)(=O)=O)sc3n2)cc1	n	x	n	n	n
N#C/C(=C\c1ccc(OCc2ccccc2)cc1)C(=O)Nc1ccc(C(=O)O)cc1	n	n	x	n	n
Cc1ccnc(Sc2ccc([N+](=O)[O-])cc2[N+](=O)[O-])n1	97.6	n	n	n	n
CCCCCCc1cc2cc(-c3nnc(-c4cc(OC)c(OC)c(OC)c4)o3)c(=O)oc2cc1O	n	76.7	x	n	n
O=[N+]([O-])c1cc(S(=O)(=O)N2CCCCCC2)ccc1F	x	102	n	n	x
Oc1cccc(C2c3[nH]c4ccccc4c3CCN2Cc2ccoc2)c1 (stereo unspecified)	n	n	n	n	n
CO/N=C/c1ccc(N2CCN(C(=O)c3ccc(C)cc3)CC2)c([N+](=O)[O-])c1	109	n	n	n	n
SMILES	Calb FLC	CSC inhib	MPTP inh	Beta cell apopt	Mdm2-MdmX inh
C=C(C)c1cccc(C(C)(C)NC(=O)Nc2cccnc2)c1	n	n	n	n	n
C/C(=N\Nc1cccc(C(=O)O)c1)c1ccc(Cl)s1	78	n	n	n	n
CC(C)=CCc1c(O)cc2c(=O)c3ccc(O)cc3oc2c1O	n	82.7	n	n	n
COC(=O)[C@@]12C[C@@H](CC(=O)NCc3cccc4ccccc34)C(=O)N(Cc3ccc4c(c3)OCO4)C1=CCC(C)(C)C2	x	x	n	x	x
COC(=O)c1c(NC(=O)Cc2cccs2)sc2c1CCC(C)C2 (stereo unspecified)	n	80	n	n	n
CCCOC(=O)c1ccc(Oc2cn[nH]c2-c2ccc(OCC)cc2O)cc1	n	n	n	n	n
